This is part of a sample that, as a whole, favours compounds with a hit. Of some 79,000 tested, about 15% had one in any assay. Active and inactive are the calls of the source. No stated cut-off is given here; in the data, active means growth inhibition above about 70%; inactive means the rest.
Key:
[1] = NCI Yeast Anticancer Drug Screen. Data for the wt1 strain (AID 149);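 further: 0% = growth of vehicle-treated wt1 cultures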; details: S. cerevisiae wt1 strain (SPY 50644) growth inhibition, stronger effect = higher value
In short: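 Using yeast strain wt1, compound-induced growth inhibition was determined against vehicle-treated cultures.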

[2] = NCI Yeast Anticancer Drug Screen. Data for the rad50EPP+ strain (AID 151);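 further: 0% = growth of vehicle-treated control cultures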; details: S. cerevisiae rad50 mutant strain, stronger effect = higher value
In short: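 Growth inhibition read against vehicle controls in rad50EPP+ yeast, a strain altered in DNA damage repair, after compound exposure.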

[3] = NCI Yeast Anticancer Drug Screen. Data for the mec2-1 strain (AID 157); details: S. cerevisiae mec2-1 strain, stronger effect = higher value
In short: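 Yeast mec2-1 mutant treated with compound. Readout: growth inhibition vs vehicle controls.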

[4] = NCI Yeast Anticancer Drug Screen. Data for the rad14 strain (AID 159);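 further: 0% = growth of vehicle-treated control cultures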; details: S. cerevisiae rad14 strain growth inhibition, stronger effect = higher value
In short: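 Screen for anticancer potential: a yeast strain altered in DNA damage repair is grown with compound, and reduced growth is quantified against vehicle controls.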

[5] = NCI Yeast Anticancer Drug Screen. Data for the sgs1 mgt1 strain (AID 161);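 further: 0% = growth of cultures given vehicle only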; details: S. cerevisiae sgs1 mgt1 strain, stronger effect = higher value
In short: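 Genetically altered yeast, compound exposure, growth inhibition relative to vehicle.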

[6] = NCI Yeast Anticancer Drug Screen. Data for the CLN2oe strain (AID 163);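 further: 0% = growth of vehicle-only control cultures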; details: S. cerevisiae CLN2oe strain, stronger effect = higher value
In short: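 Read-out: yeast growth inhibition, expressed relative to vehicle-only controls. The strain bears an engineered cell-cycle alteration.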

[7] = NCI Yeast Anticancer Drug Screen. Data for the cln2 rad14 strain (AID 165);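 further: 0% = growth equal to vehicle treated cultures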; details: S. cerevisiae cln2 rad14 strain, stronger effect = higher value
In short: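 cln2 rad14 yeast strain; compound exposure; growth inhibition read vs vehicle controls.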

[8] = NCI Yeast Anticancer Drug Screen. Data for the bub3 strain (AID 167); details: S. cerevisiae bub3 mutant strain, stronger effect = higher value
In short: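 Screening used yeast with an engineered genetic alteration affecting cell cycle control. Compound-exposed cultures were compared with vehicle cultures, and reduced growth was taken as inhibition.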

[9] = NCI Yeast Anticancer Drug Screen. Data for the wt2 strain (AID 169);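 further: 0% = growth of vehicle-treated yeast cultures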; details: S. cerevisiae wt2 strain growth inhibition, stronger effect = higher value
In short: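 Read-out: growth inhibition versus vehicle-treated control cultures after compound exposure of the yeast strain.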

[10] = NCI Yeast Anticancer Drug Screen. Data for the mlh1 strain (AID 171);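 further: 0% = growth of vehicle-treated control cultures of the same strain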; details: S. cerevisiae mlh1 strain growth inhibition, stronger effect = higher value
In short: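 Read-out: growth inhibition versus vehicle controls. Strain: engineered yeast with a defined DNA repair or cell cycle defect, compound-treated.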

[11] = NCI Yeast Anticancer Drug Screen. Data for the sgs1 strain (AID 173);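 further: 0% = growth of vehicle-only control cultures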; details: S. cerevisiae sgs1 mutant, stronger effect = higher value
In short: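 Read-out: yeast growth inhibition relative to vehicle controls, following compound exposure of a strain with a defined DNA repair/cell cycle alteration.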

[12] = NCI Yeast Anticancer Drug Screen. Data for the mlh1 rad18 strain (AID 175); details: S. cerevisiae mlh1 rad18 strain growth inhibition, stronger effect = higher value
In short: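 Yeast w/ defined DNA-repair lesions; compound exposure; growth vs vehicle controls → % inhibition.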

[13] = NCI Yeast Anticancer Drug Screen. Data for the rad18 strain (AID 177); details: S. cerevisiae rad18 mutant growth inhibition, stronger effect = higher value
In short: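 Readout: growth inhibition vs vehicle controls. Cells: genetically altered yeast strain, DNA repair defect.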

[14] = NCI Yeast Anticancer Drug Screen. Data for the rad52 strain (AID 147);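 further: 0% = growth of vehicle-treated control cultures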; details: S. cerevisiae rad52 mutant growth inhibition, stronger effect = higher value
In short: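 Read-out: growth inhibition versus vehicle-treated controls. Cells were a DNA repair-deficient yeast strain treated with compounds.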

[15] = NCI Yeast Anticancer Drug Screen. Data for the rad50 strain (AID 155);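 further: 0% = growth of vehicle-only cultures of the same strain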; details: S. cerevisiae rad50 strain growth inhibition, stronger effect = higher value
In short: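 Relative growth inhibition (compound vs vehicle) was measured in yeast with a defined repair-gene alteration.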

[16] = at 5.0 µM (retest, dose inferred, filed as 0.5)
[17] = at 50.0 µM (retest, dose inferred, filed as 5.0)

Measured: growth inhibition

CC(C)(C)c1ccc(O)c(C(c2ccc([N+](=O)[O-])cc2)c2cc(C(C)(C)C)ccc2O)c1
active: [1]; at 33.0 µM 81% | [1]; at 100.0 µM 90% | [3]; at 33.0 µM 85% | [3]; [17] 94% | [3]; at 50.0 µM 89% | [3]; at 100.0 µM 92% | [4]; at 33.0 µM 71% | [4]; at 100.0 µM 90% | [5]; [17] 93% | [6]; at 33.0 µM 80% | [6]; at 100.0 µM 91% | [7]; [17] 93% | [7]; at 50.0 µM 82.8% | [8]; at 33.0 µM 88% | [8]; [17] 94% | [8]; at 50.0 µM 84.2% | [8]; at 100.0 µM 92% | [9]; at 33.0 µM 81% | [9]; at 100.0 µM 83% | [10]; at 33.0 µM 90% | [10]; at 100.0 µM 93% | [11]; at 33.0 µM 82% | [11]; at 100.0 µM 93% | [12]; [17] 93% | [12]; at 50.0 µM 80.2% | [13]; at 33.0 µM 70% | [13]; at 100.0 µM 88%
inactive: [1]; at 1.2 µM -2% | [1]; at 3.7 µM -4% | [1]; at 11.0 µM 42% | [2]; at 1.2 µM 7% | [2]; at 3.7 µM -8% | [2]; at 11.0 µM -24% | [2]; at 33.0 µM -14% | [2]; at 100.0 µM -10% | [3]; at 1.2 µM -1% | [3]; at 3.7 µM 14% | [3]; [16] 7% | [3]; at 11.0 µM 57% | [4]; at 1.2 µM -9% | [4]; at 3.7 µM -24% | [4]; at 11.0 µM 14% | [5]; [16] 29% | [5]; at 50.0 µM 29.1% | [6]; at 1.2 µM 2% | [6]; at 3.7 µM 19% | [6]; at 11.0 µM 38% | [7]; [16] 43% | [8]; at 1.2 µM 9% | [8]; at 3.7 µM 16% | [8]; [16] 33% | [8]; at 11.0 µM 53% | [9]; at 1.2 µM -16% | [9]; at 3.7 µM -19% | [9]; at 11.0 µM 46% | [10]; at 1.2 µM 12% | [10]; at 3.7 µM 6% | [10]; at 11.0 µM 29% | [11]; at 1.2 µM 22% | [11]; at 3.7 µM 13% | [11]; at 11.0 µM 40% | [12]; [16] 36% | [13]; at 1.2 µM 21% | [13]; at 3.7 µM 41% | [13]; at 11.0 µM 57%

Cc1nc2c(ncn2CCO)c(=O)[nH]1
active: [8]; [17] 76% | [12]; [17] 91%
inactive: [14]; at 1.2 µM -3% | [14]; at 3.7 µM -8% | [14]; at 11.0 µM -7% | [14]; at 33.0 µM -12% | [14]; at 100.0 µM -14% | [2]; at 1.2 µM -11% | [2]; at 3.7 µM 10% | [2]; at 11.0 µM 5% | [2]; at 33.0 µM 3% | [2]; at 100.0 µM 1% | [15]; at 1.2 µM -29% | [15]; at 3.7 µM -34% | [15]; [16] 29% | [15]; at 11.0 µM -32% | [15]; at 33.0 µM -33% | [15]; [17] 39% | [15]; at 50.0 µM 7.95% | [15]; at 100.0 µM -24% | [3]; at 1.2 µM 15% | [3]; at 3.7 µM -2% | [3]; [16] 13% | [3]; at 11.0 µM -3% | [3]; at 33.0 µM -3% | [3]; [17] 47% | [3]; at 50.0 µM -20.6% | [3]; at 100.0 µM -13% | [4]; at 1.2 µM -3% | [4]; at 3.7 µM 6% | [4]; at 11.0 µM 11% | [4]; at 33.0 µM -5% | [4]; at 100.0 µM -2% | [5]; [16] 29% | [5]; at 50.0 µM 2.1% | [6]; at 1.2 µM 0% | [6]; at 3.7 µM -7% | [6]; at 11.0 µM -2% | [6]; at 33.0 µM -6% | [6]; at 100.0 µM -4% | [7]; [16] 8% | [7]; [17] 34% | [7]; at 50.0 µM 8.25% | [8]; at 1.2 µM -10% | [8]; at 3.7 µM -7% | [8]; [16] 21% | [8]; at 11.0 µM -17% | [8]; at 33.0 µM -13% | [8]; at 50.0 µM 0.5% | [8]; at 100.0 µM -28% | [9]; at 1.2 µM -15% | [9]; at 3.7 µM -30% | [9]; at 11.0 µM -31% | [9]; at 33.0 µM -37% | [9]; at 100.0 µM -38% | [10]; at 1.2 µM -16% | [10]; at 3.7 µM -11% | [10]; at 11.0 µM -14% | [10]; at 33.0 µM -18% | [10]; at 100.0 µM -5% | [11]; at 1.2 µM 2% | [11]; at 3.7 µM 8% | [11]; at 11.0 µM 9% | [11]; at 33.0 µM 5% | [11]; at 100.0 µM -2% | [12]; [16] 45% | [12]; at 50.0 µM -40.7% | [13]; at 1.2 µM -38% | [13]; at 3.7 µM -32% | [13]; at 11.0 µM -9% | [13]; at 33.0 µM -35% | [13]; at 100.0 µM -36%

Nc1cc(F)cc2c1-c1ccc(F)cc1C2
inactive: [1]; at 1.2 µM -3% | [1]; at 3.7 µM -4% | [1]; at 11.0 µM -4% | [1]; at 33.0 µM 10% | [2]; at 1.2 µM 3% | [2]; at 3.7 µM 10% | [2]; at 11.0 µM 25% | [15]; at 1.2 µM 6% | [15]; at 3.7 µM -41% | [15]; [16] 1% | [15]; at 11.0 µM 33% | [15]; at 33.0 µM 47% | [15]; [17] 60% | [3]; at 1.2 µM -1% | [3]; at 3.7 µM 1% | [3]; [16] 2% | [3]; at 11.0 µM 2% | [3]; at 33.0 µM 23% | [3]; [17] 18% | [4]; at 1.2 µM 4% | [4]; at 3.7 µM 5% | [4]; at 11.0 µM 9% | [4]; at 33.0 µM 27% | [5]; [16] -5% | [5]; [17] 7% | [6]; at 1.2 µM -10% | [6]; at 3.7 µM -9% | [6]; at 11.0 µM -1% | [6]; at 33.0 µM 7% | [8]; at 1.2 µM -1% | [8]; at 3.7 µM -2% | [8]; [16] 3% | [8]; at 11.0 µM -2% | [8]; at 33.0 µM 16% | [8]; [17] 27% | [9]; at 1.2 µM -3% | [9]; at 3.7 µM 5% | [9]; at 11.0 µM -3% | [9]; at 33.0 µM 15% | [10]; at 1.2 µM -4% | [10]; at 3.7 µM -3% | [10]; at 11.0 µM -3% | [10]; at 33.0 µM 14% | [11]; at 1.2 µM -3% | [11]; at 3.7 µM 0% | [11]; at 11.0 µM 6% | [11]; at 33.0 µM 46% | [12]; [16] -1% | [12]; [17] 61% | [13]; at 1.2 µM -1% | [13]; at 3.7 µM 4% | [13]; at 11.0 µM 7% | [13]; at 33.0 µM 49%
active: [1]; at 100.0 µM 90% | [2]; at 33.0 µM 90% | [2]; at 100.0 µM 95% | [15]; at 50.0 µM 87% | [15]; at 100.0 µM 92% | [3]; at 50.0 µM 74.6% | [3]; at 100.0 µM 91% | [4]; at 100.0 µM 94% | [5]; at 50.0 µM 77% | [6]; at 100.0 µM 72% | [8]; at 50.0 µM 78.5% | [8]; at 100.0 µM 91% | [9]; at 100.0 µM 89% | [10]; at 100.0 µM 92% | [11]; at 100.0 µM 93% | [12]; at 50.0 µM 87.7% | [13]; at 100.0 µM 94%

Reference: PubChem BioAssay (NCI)
